Only a selection was taken, and hits are over-represented in it overall.
TDP1 cell CPT: qHTS for Inhibitors of human tyrosyl-DNA phosphodiesterase 1 (TDP1): qHTS in cells in presence of CPT; Potency, µM (series often up to 46.2 µM), usual class: inhibitors; chicken DT40 Tdp1-/-;hTDP1 cells + 20 nM CPT, ATP luminescence, 48 h; 420,000 compounds, 12% hits; note: nearly all actives have a fitted effect of over 55% in size
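Chicken DT40 Tdp1-/- cells complemented with human TDP1, 400 cells/well, exposed to compounds plus 20 nM camptothecin for at least 48 h at 37 C; viability read as ATP content by CellTiter-Glo luminescence.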
DT40 TDP1 no CPT: qHTS for Inhibitors of human tyrosyl-DNA phosphodiesterase 1 (TDP1): qHTS in cells in absence of CPT. AID 686978, 2013. Potency, µM (top dose mostly 46.2 µM), hits mostly inhibitors. 420,000 compounds, 15% hits. DT40 Tdp1-/- hTDP1 cells, no CPT, ATP luminescence, 48 h; note: nearly all actives have a fitted effect of over 55% in size
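Camptothecin absent (DMSO only). Human TDP1-complemented DT40 knockout cells, 400 cells/well, 37 °C for minimum 48 hr; ATP measured via CellTiter-Glo, 30 min dark incubation, luminescence.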
IL-1B inflam inh: qHTS for Inhibitors of Inflammasome Signaling: IL-1-beta AlphaLISA Primary Screen; THP-1 LPS/ATP IL-1B secretion, AlphaLISA, 16 h; stronger effect = lower value; activity change, % at 57.5 µM; 360,000 compounds, 4.7% hits; in the data active = activity change below about -50%; inconclusive = mostly about -30% to -49%
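Secreted IL-1B measured by AlphaLISA bead assay after 16 h compound exposure of THP-1 cells; compounds (final up to 57.5 uM) added 1 h before LPS (250 ng/mL) and ATP (1.25 mM) stimulation; lower signal means less secretion.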
HT1080 IDH1KD tx: qHTS for induction of synthetic lethality in tumor cells producing 2HG: qHTS for the HT-1080-IDH1KD cell line. HT-1080 IDH1 knockdown viability, ATP luminescence, 48 h. Potency, µM (doses to about 46.1 µM), actives largely listed as cytotoxic. 360,000 compounds, 2% hits. AID 686971, 2013
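CellTiter-Glo luminescence after 48 h compound exposure at 37 degrees C of IDH1-knockdown HT-1080 cells in 5% FBS RPMI. %Activity scaled between DMSO wells and cell-free media wells, with curves fitted and assigned curve classes.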
ALOX12 inh: Primary qHTS assay for inhibitors of human arachidonate 12S-lipoxygenase (ALOX12): Round 2. 580,000 compounds, 1.1% hits. AID 1671190, 2021. Potency, µM (titrated, usually from 108 µM), most hits filed as inhibitors. purified 12hLO, xylenol orange hydroperoxide absorbance
Target sequence (P18054 whole entry, looked up): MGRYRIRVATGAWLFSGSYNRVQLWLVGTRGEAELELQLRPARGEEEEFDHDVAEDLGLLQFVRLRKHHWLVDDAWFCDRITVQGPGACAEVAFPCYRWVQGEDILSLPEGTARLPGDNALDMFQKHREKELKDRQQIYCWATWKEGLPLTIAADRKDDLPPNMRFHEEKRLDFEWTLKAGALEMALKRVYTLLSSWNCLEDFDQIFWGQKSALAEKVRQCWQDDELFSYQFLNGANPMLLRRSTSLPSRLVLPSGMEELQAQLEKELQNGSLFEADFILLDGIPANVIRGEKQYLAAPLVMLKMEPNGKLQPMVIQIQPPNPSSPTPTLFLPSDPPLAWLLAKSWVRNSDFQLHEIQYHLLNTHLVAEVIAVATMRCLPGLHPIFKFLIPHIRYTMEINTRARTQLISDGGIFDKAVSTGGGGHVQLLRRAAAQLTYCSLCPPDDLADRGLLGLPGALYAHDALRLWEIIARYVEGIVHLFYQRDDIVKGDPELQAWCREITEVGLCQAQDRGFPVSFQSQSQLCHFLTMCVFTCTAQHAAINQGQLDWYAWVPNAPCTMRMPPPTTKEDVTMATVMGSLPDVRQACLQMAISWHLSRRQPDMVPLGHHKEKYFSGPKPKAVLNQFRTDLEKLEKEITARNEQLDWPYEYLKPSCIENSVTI
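Purified human 12hLO at 150 nM in 25 mM Hepes, 0.01% Triton X-100, pH 7.0, preincubated 15 min at room temperature with compound. Reaction started with 40 uM arachidonic acid, 30 min at room temperature. Hydroperoxide measured by Fe-xylenol orange, 573/405 nm absorbance ratio.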
HT1080-NT tox: qHTS for induction of synthetic lethality in tumor cells producing 2HG: qHTS for the HT-1080-NT fibrosarcoma cell line | HT-1080-NT fibrosarcoma viability, CellTiter-Glo ATP luminescence, 48 h | Potency, µM (titrated, usually from 46.1 µM), hits mostly cytotoxic | AID 686970, 2013 | 360,000 compounds, 1.6% hits;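 note: NT is the 2HG producing partner of a matched IDH1 knockdown line; nearly all actives have a fitted effect of over 55% in size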
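Read-out is CellTiter-Glo luminescence after 10 minutes at room temperature, following 48 hours' compound treatment of HT-1080-NT cells (750 cells/well, RPMI, 5% FBS, 37 degrees C).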
Numbers stand for hits; n = inactive; u = inconclusive; x = no result shown; [ ] = remark or other dose. Unless noted, calls come from the whole dose curve; as a rule, active = well fitted curve in the direction sought with a large enough effect; inconclusive = small, poorly fitted or top-dose-only effect, or another doubt; inactive = no such curve, though single readings can be large; an effect the other way counts as inactive or inconclusive.

SMILES	TDP1 cell CPT	DT40 TDP1 no CPT	IL-1B inflam inh	HT1080 IDH1KD tx	ALOX12 inh	HT1080-NT tox
Cc1cn2nc(C(=O)Nc3ccccc3C)cc2c(N2CCSCC2)n1	x	x	x	x	n	x
N#C/C(=N\Nc1ccc(S(=O)(=O)N2CCc3ccccc32)cc1)C(N)=S	n	12µM	n	9.2µM	16µM	10µM
OC(CN1CCOCC1)CN1CCOCC1	n	n	n	n	u	n
CN1C(=O)c2cccn2CC1CNC(=O)Cc1cccc(F)c1 (configuration not stated)	x	x	x	x	n	x
CC(=O)N1CCCc2cc(S(=O)(=O)N(Cc3ccccc3)C(C)C)ccc21	15µM	16µM	x	x	n	x
CCOC(=O)CSc1nc2ccccc2c(=O)n1CCc1ccc(OC)c(OC)c1	13µM	11.6µM	x	x	u	x
O=C(NCc1ccncc1)C1CCN(S(=O)(=O)Cc2ccccc2)CC1	n	n	-63.5	n	n	n
COc1ccc(C(C(=O)NC(C)(C)C)N(C[C@H]2CC[C@@H]([C@@H]3CC[C@H](CO)O3)O2)C(=O)c2ccccc2)cc1 (some centres not stated)	n	n	n	n	n	n
COc1ccc(CN(C)C(=O)c2ccc3c(=O)n4c(nc3c2)CCC4)cc1	n	n	n	n	n	n
Cc1cccc(NC(=O)c2nc[nH]c2C(=O)N[C@@H](C)C(=O)OC(C)(C)C)c1	18.4µM	u	-66.7	n	n	n
CCC(=O)Nc1cccc(C2OC(=O)N(Cc3ccc(C)cc3)C2C(=O)Nc2ccc(F)cc2)c1 (configuration not stated)	x	x	x	x	n	x
COc1ccc(-c2cn3c(C)c(C(=O)N4CCc5ccccc5C4)sc3n2)cc1	18µM	21µM	n	u	x	n
COc1ccc(Cc2c(C(C)(C)C)nc3ccc(Cl)cn23)c(C)c1	u	u	n	u	u	u
Cc1c(C)c2c(OCC(=O)NCc3ccncc3)cc3c(c2oc1=O)CCC(C)(C)O3	u	u	n	n	n	n
Cc1oc(-c2ccccc2F)nc1CS(=O)CC(=O)NCc1ccc(F)cc1 (configuration not stated)	u	u	n	n	n	n
NC(=O)c1nc(CNC(=O)CC(c2ccccc2)c2ccc3c(c2)OCO3)no1 (configuration not stated)	x	x	x	x	n	x
CN(C)c1ccc(CNC(=O)C2CCN(C(=O)c3ccc(-n4ccc5ccccc54)s3)CC2)cc1	20.6µM	20.6µM	x	x	n	x
c1cn2c(Nc3ccc4c(c3)OCCO4)c(-c3ccc(N4CCOCC4)cc3)nc2cn1	u	n	n	n	n	n
CCNC(=S)N/N=C/c1ccc(OCC(=O)Nc2ccc(C)cc2)cc1	u	n	n	10µM	n	5.62µM
CCS(=O)(=O)N1Cc2cc(C(=O)NCC3CC3)nc(-c3cccc(-c4cccnc4)c3)c2[C@@H]1CCO	u	26µM	n	u	n	u
Cc1ccc(OCCCc2c(C)n[nH]c2C)cc1	u	16µM	n	n	6.3µM	n
Cc1ccc(C(=O)NNC(=O)c2ccco2)cc1	n	n	n	n	n	n
Cc1nn(CC(=O)NCc2ccc(F)cc2)c2ccccc12	n	n	x	x	n	x
O=C1/C(=C/c2ccc(O)c(O)c2)SC(=S)N1Nc1ccccc1	u	u	-62	u	x	u
CC1CC(C)CN(C(=O)COC(=O)COc2ccccc2C#N)C1 (configuration not stated)	n	n	n	n	n	n[9.24 µM]
SMILES	TDP1 cell CPT	DT40 TDP1 no CPT	IL-1B inflam inh	HT1080 IDH1KD tx	ALOX12 inh	HT1080-NT tox
CCCCCCOc1ccc(/C(C)=N/NC2=NCCN2)cc1[N+](=O)[O-]	u	10µM	-92	n	n	n
O=C(NC1CCOCC1)C1=NO[C@@H]2CN(c3ccc(F)c(Cl)c3)C[C@H]12	x	x	x	x	n	x
Cc1ccc(OCC(=O)Nc2cccc(-c3nc4ccccc4o3)c2)cc1C	x	x	x	x	n	x
Cc1ccc(S(=O)(=O)Cc2ccc(C(=O)NCCc3ccc(Cl)cc3)o2)cc1	16.4µM	29.1µM	x	x	u	x
O=c1[nH]cnc2scc(-c3ccc(-c4ccccc4)cc3)c12	n	u	-68	n	n	n
CCCN1CCC(N2CCN(c3ccc([N+](=O)[O-])cc3)CC2)CC1	u	21µM	n	n	0.89µM	n
Cc1cc(C)nc(SCNC(=O)c2ccccc2)n1	n	n	n	7.08µM	n	5.01µM
CS(=O)(=O)Nc1cccc(NC(=O)C2Cc3c(-c4cccc(F)c4)ccnc3O2)c1 (configuration not stated)	5.17µM	3.26µM	n	u	n	2.06µM
COc1ccccc1N1CCN(C(=O)CSc2nnc3n2C(C)(C)Cc2ccccc2-3)CC1	13µM	14.6µM	n	n	n	u
N#Cc1ccccc1OCc1ccc(C(=O)O)o1	x	x	x	x	n	x
CN(C)[S+](=O)([O-])c1ccc2c(c1)OCCN(Cc1ccsc1)C2	x	x	x	x	n	x
CCc1cnc2c(c1SCC(=O)c1ccc(Cl)cc1)c(=O)n(C)c(=O)n2C	13µM	20.6µM	x	x	n	x
CCOc1ccc(/C=N/NC(=S)Nc2c(C)cccc2C)cc1	20.6µM	20.6µM	n	n	u	n
C[C@@H]1CC=C[C@H]2[C@H]1C(=O)N(Cc1ccccc1)[C@H]2c1ccc(/C=C/c2ccccc2)cc1F	u	n	n	n	n	u
COc1ccc(CCN(C)c2ccc(S(=O)(=O)N3CCCC3)cn2)cc1OC	u	u	n	n	n	n
O=C(Nc1ccc(C(O)c2ccccc2)cc1)[C@@H]1O[C@H](CO)[C@@H](O)[C@H]1O (some centres not stated)	n	n	n	n	n	n
COC(=O)Cn1cc(/C=C/c2cc[n+](C)cc2)c2ccccc21	u	u	n	n	u	n
O=C(CSc1nnc2ccc3ccccc3n12)Nc1ccccc1Cl	u	18µM	x	x	n	x
CCCc1ccc(S(=O)(=O)N2CCN(C(C)C(=O)NC3CCCC3)CC2)cc1 (configuration not stated)	n	u	n	n	n	n
Cc1nc2c(C(=O)NCCCN(CC(C)C)CC(C)C)cnn2c(C)c1Cc1c(F)cccc1Cl	23.1µM	20.6µM	x	x	n	x
